This note sets out measurements from the supplement of paper PMC12297408.

Structures can show the parent of a compound that is named as a salt. Values without a mark were called inactive.

The assay relates to Plasmodium falciparum NF54/iGP1_RE9H ulg8 stage V gametocytes. Put plainly: gametocyte viability (luciferase signal relative to DMSO control) (% of DMSO control); higher = less gametocytocidal activity, active = 50 or less. The conditions noted are these: exposure time: 72 h. The gist of the method:
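In 96-well plates holding nanolitre spots of compound (10 mM DMSO stocks), NF54/iGP1_RE9Hulg8 stage V gametocytes from day 12 were added at ~2.5% gametocytemia and 3% hematocrit in medium with 0.5% Albumax II, giving single wells at 10 µM or 1 µM. Incubation lasted 72 h at 37 °C. Each 90 µl sample then received 10 µl D-luciferin (30 mg/ml) before luminescence reading on an IVIS Lumina II, and viability was normalized to the mean of DMSO vehicle wells on the same plate.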

Regarding `CC1(C)CNc2cc(NC(=O)c3cccnc3NCc3ccncc3)ccc21` [Motesanib Diphosphate], the gametocyte viability runs as follows: (concentration: 1 µM) 97; (concentration: 10 µM) 97.4.

Consider `Cc1ccc(NC(=O)c2ccc(CN3CCN(C)CC3)cc2)cc1Nc1nccc(-c2cccnc2)n1` [Imatinib Mesylate], for which the gametocyte viability was 108 (concentration: 1 µM) and 111 (concentration: 10 µM).

Consider `CN(C)c1ccc(-c2nc3ncc(Cl)c(N4CCN(CC(=O)Nc5nccs5)CC4)c3[nH]2)cc1`, for which the gametocyte viability reads like this: (concentration: 1 µM) 82.4; (concentration: 10 µM) 101.

Consider `O=c1ncn2nc(Sc3ccc(F)cc3F)ccc2c1-c1c(Cl)cccc1Cl`, for which the gametocyte viability is 95.2 (concentration: 1 µM) and 103 (concentration: 10 µM).

As to `CNC(=O)c1ccccc1Sc1ccc2c(/C=C/c3ccccn3)n[nH]c2c1` [Axitinib], the gametocyte viability by setting is: (concentration: 1 µM) 103; (concentration: 10 µM) 98.8.

As for `CC(C)CC(=O)Nc1n[nH]c2c1CN(C(=O)C1CCN(C)CC1)C2(C)C`, the gametocyte viability by setting is: (concentration: 1 µM) 96.4; (concentration: 10 µM) 110.

On to `COc1cc(Nc2ncc(F)c(Nc3ccc4c(n3)NC(=O)C(C)(C)O4)n2)cc(OC)c1OC`, for which the gametocyte viability was 99.8 (concentration: 1 µM) and 104 (concentration: 10 µM).

In the case of `Cc1cc(Nc2nc(N[C@@H](C)c3ncc(F)cn3)ncc2Cl)[nH]n1`, the gametocyte viability (concentration: 1 µM) is 97.5 and the gametocyte viability (concentration: 10 µM) is 95.5.

Take `C#Cc1cccc(Nc2ncnc3cc(OCCOC)c(OCCOC)cc23)c1` [Erlotinib HCl]: the gametocyte viability is 86.2 (concentration: 1 µM) and 82.4 (concentration: 10 µM).

Consider `C=CC(=O)Nc1cccc(Sc2nc(Nc3ccc(N4CCN(C)CC4)cc3)ncc2Cl)c1`, for which the gametocyte viability by setting is: (concentration: 1 µM) 87.2; (concentration: 10 µM) 72.7.

`Cc1ccc(F)c(NC(=O)Nc2ccc(-c3cccc4[nH]nc(N)c34)cc2)c1` [Linifanib (ABT-869)]: the gametocyte viability is 90.6 (concentration: 1 µM) and 89.4 (concentration: 10 µM).

For the compound `C#Cc1cccc(Nc2ncnc3cc(OC)c(OC)cc23)c1`, the gametocyte viability is, setting by setting: (concentration: 1 µM) 103; (concentration: 10 µM) 96.4.

As for `C#Cc1cccc(Nc2ncnc3cc(OCCOC)c(OCCO)cc23)c1` [OSI-420 (Desmethyl Erlotinib)], the gametocyte viability (concentration: 1 µM) was 92.8 and the gametocyte viability (concentration: 10 µM) is 97.

Turning to `O=S(=O)(c1cccc2c(Cl)cccc12)N1CCCNCC1`, the gametocyte viability runs as follows: (concentration: 1 µM) 93.2; (concentration: 10 µM) 90.

With `C=CC(=O)Nc1cc2c(Nc3ccc(F)c(Cl)c3)ncnc2cc1OCCCN1CCOCC1` [CI-1033 (Canertinib)], the gametocyte viability (concentration: 1 µM) is 97.8 and the gametocyte viability (concentration: 10 µM) is 100.

Regarding `Cc1nc(NC(=O)N2CCC[C@H]2C(N)=O)sc1-c1csc(C(C)(C)C)n1`, the gametocyte viability by setting is: (concentration: 1 µM) 101; (concentration: 10 µM) 92.9.

As for `Cc1cc(Nc2cc(N3CCN(C)CC3)nc(Sc3ccc(NC(=O)C4CC4)cc3)n2)n[nH]1` [VX-680 (MK-0457, Tozasertib)], the gametocyte viability is, setting by setting: (concentration: 1 µM) 97.5; (concentration: 10 µM) 84.3.

In the case of `O=C1Cc2c([nH]c3ccc(Br)cc23)-c2ccccc2N1` [Kenpaullone], the gametocyte viability was 62.2 (concentration: 1 µM) and 16.3 (active) (concentration: 10 µM).

Take `CCCNC(=O)Nc1ccc(Oc2ncnc3cc(OC)c(OC)cc23)cc1Cl`: the gametocyte viability (concentration: 1 µM) is 97.6 and the gametocyte viability (concentration: 10 µM) was 104.

As to `O=S(=O)(NCCNC/C=C/c1ccc(Br)cc1)c1cccc2cnccc12`, the gametocyte viability is, setting by setting: (concentration: 1 µM) 99; (concentration: 10 µM) 93.1.

`Cc1nc(Nc2ncc(C(=O)Nc3c(C)cccc3Cl)s2)cc(N2CCN(CCO)CC2)n1`: the gametocyte viability by setting is: (concentration: 1 µM) 95.3; (concentration: 10 µM) 87.3.

Consider `Cc1ccc(S(=O)(=O)Nc2nc3ccccc3nc2Nc2ccc3nsnc3c2)cc1`, for which the gametocyte viability reads like this: (concentration: 1 µM) 87.4; (concentration: 10 µM) 103.

`Cn1c(=O)n(-c2ccc(C(C)(C)C#N)cc2)c2c3cc(-c4cnc5ccccc5c4)ccc3ncc21`: the gametocyte viability is 96.8 (concentration: 1 µM) and 104 (concentration: 10 µM).

Turning to `O=C(O)c1ccc2nc(-c3ccccc3)c(-c3ccccc3)nc2c1`, the gametocyte viability reads like this: (concentration: 1 µM) 98.6; (concentration: 10 µM) 95.2.

Turning to `O=C(O)c1ccc(Nc2ncc3c(n2)-c2ccc(Cl)cc2C(c2c(F)cccc2F)=NC3)cc1`, the gametocyte viability is 102 (concentration: 1 µM) and 103 (concentration: 10 µM).

Take `Nc1ncnc2c1c(I)cn2[C@@H]1O[C@H](CO)[C@@H](O)[C@H]1O` [5-Iodotubericidin]: the gametocyte viability reads like this: (concentration: 1 µM) 103; (concentration: 10 µM) 113.

Consider `Cc1ccc(-c2nn(C(C)(C)C)c3ncnc(N)c23)cc1`, for which the gametocyte viability (concentration: 1 µM) was 103 and the gametocyte viability (concentration: 10 µM) is 105.

Take `Cc1cc(C(C)Nc2ccccc2)c2nc(N3CCOCC3)cc(=O)n2c1` (stereo not given): the gametocyte viability reads like this: (concentration: 1 µM) 90.1; (concentration: 10 µM) 89.

On to `COc1cc(Nc2ncc3c(n2)-c2ccc(Cl)cc2C(c2c(F)cccc2OC)=NC3)ccc1C(=O)O` [MLN8237 (Alisertib)], for which the gametocyte viability is, setting by setting: (concentration: 1 µM) 95; (concentration: 10 µM) 94.6.

For the compound `Cn1cnc2c(NCc3ccccc3)nc(NCCO)nc21` [Olomoucine], the gametocyte viability reads like this: (concentration: 1 µM) 95.2; (concentration: 10 µM) 91.5.
